The source of these data is PubChem BioAssay (Tox21).

A number with no mark means an inactive call. Where a call stands in place of a potency, no number is given. Calls of active or inactive are those of the source. Calls follow the shape of the full dose curve.

The test deals with Muscarinic acetylcholine receptor M1 (Homo sapiens) (UniProt P11229). As to the kind of experiment: Cholinergic receptor muscarinic 1 (CHRM1) small molecule agonists, cell-based qHTS assay (AID 1963589). Also: nearly all actives have a fitted effect of over 35% in size. As to conditions: CHRM1-CHO cells, agonist mode, calcium flux fluorescence; series mostly up to 76.8 µM. From the text: National Center for Advancing Translational Sciences [NCATS]
Chain of Muscarinic acetylcholine receptor M1 (Homo sapiens) (P11229 whole entry, looked up): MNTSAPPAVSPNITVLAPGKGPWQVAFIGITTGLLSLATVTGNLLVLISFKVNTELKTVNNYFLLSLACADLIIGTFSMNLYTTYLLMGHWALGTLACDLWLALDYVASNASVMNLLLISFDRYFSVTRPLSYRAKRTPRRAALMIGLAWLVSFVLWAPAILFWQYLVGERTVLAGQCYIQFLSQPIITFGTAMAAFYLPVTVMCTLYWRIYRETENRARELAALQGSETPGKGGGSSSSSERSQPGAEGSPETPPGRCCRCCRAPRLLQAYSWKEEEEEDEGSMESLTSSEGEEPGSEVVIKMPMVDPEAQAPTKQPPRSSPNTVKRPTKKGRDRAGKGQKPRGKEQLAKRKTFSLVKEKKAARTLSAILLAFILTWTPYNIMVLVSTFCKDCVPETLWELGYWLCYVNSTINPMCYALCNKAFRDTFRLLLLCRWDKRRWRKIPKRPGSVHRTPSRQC
Division of Preclinical Innovation [DPI]
U.S. Environmental Protection Agency [EPA]
National Institutes of Environmental Health Sciences [NIEHS]
National Toxicology Program [NTP]
U.S. Food and Drug Administration [FDA]
The CHRM1 is a muscarinic receptor. This receptor plays a crucial role in learning and memory processes and has long been identified as a promising therapeutic target for the improvement of cognitive decline in Alzheimer's disease (AD). The CHRM1-CHO cell line stably expressing human muscarinic acetylcholine receptor M1 (CHRM1) can be used for screening agonists and antagonists of interactions between CHRM1 and its ligands. The CHRM1-CHO Calcium Flux Assay is a homogeneous fluorescence-based assay for detecting the intracellular calcium level using FDSS kinetic plate reader system.
CHRM1-CHO cells were dispensed at 1000 cells/3uL/well in 1536-well black-clear bottom plates using a Multidrop Dispenser. After the assay plates were incubated at a 37 C/5% CO2 incubator for 18 h, 3 uL of Dye Loading Buffer was transferred to the assay plate by a Flying Reagent Dispenser. The assay plates were incubated at 37 C for 1h. For agonist mode, 23 nL of compounds dissolved in DMSO, positive controls or DMSO only was transferred to the assay plate by a pin tool. […] Each test compound was measured at 15 concentrations in three independent runs.
For orientation: Quantitative high-throughput screening tests each substance at several concentrations.
With `NS(=O)(=O)c1cc2c(cc1Cl)NC(CSCc1ccccc1)=NS2(=O)=O`, the Potency result was “inactive”.

Turning to `CCCC1CCC(=O)CC1`, the Potency entry is “inactive”.

Take `CCCCOCC(C)OCC(C)O` (stereo not given): the Potency entry was “inactive”.

For the molecule `CCOC(=O)OC(C)OC(=O)[C@@H]1N2C(=O)[C@@H](NC(=O)[C@H](N)c3ccccc3)[C@H]2SC1(C)C` (stereo not given in full), the Potency entry is “inactive”.

Turning to `O=C(O)O`, the activation was -0.0976% [at 6.97 µM].

For `Oc1cccc2c(O)cccc12`, the Potency result was “inactive”.

Regarding `CS(=O)(=O)c1ccc([C@@H](CC2CCCC2)C(=O)Nc2cnccn2)cc1Cl`, the Potency entry was “inactive”.

With `COC(=O)CC(C)=O`, the Potency result was “inactive”.

Regarding `CC(=O)OCC(=O)NCCCOc1cccc(CN2CCCCC2)c1`, the Potency entry was “inactive”.

For `CCCC/C=C/CCCCO`, the Potency result was “inactive”.

For `NO`, the Potency entry was “inactive”.

In the case of `COc1cc(S(=O)(=O)Nc2ccccc2)c(OC)cc1N`, the Potency result is “inactive”.

On to `O=C1CCC/C=C\CCCCCCCCCC1`, for which the Potency result was “inactive”.

Regarding `O=C1Cc2ccccc2N1c1c(Cl)cccc1Cl`, the Potency entry was “inactive”.

For the molecule `O=C(O)c1ccc(O)c(O)c1`, the Potency result is “inactive”.

Consider `C=CCCC(=O)O`, for which the Potency result was “inactive”.

Regarding `CC/C=C\CCCCCO`, the Potency result was “inactive”.

In the case of `N#CCCNCCC#N`, the Potency entry was “inactive”.

On to `CC(C)(C)C(O)/C=C/c1ccc2c(c1)OCO2` (stereo not given), for which the Potency result was “inactive”.

For the molecule `COC1CCC=CO1` (stereo not given), the Potency result was “inactive”.

As to `CC(=O)Nc1cccc(N)c1`, the Potency result is “inactive”.

As for `N#CCCOCCC#N`, the Potency result was “inactive”.

`CCCCCCOC(=O)NC(=N)c1ccc(NCc2nc3cc(C(=O)N(CCC(=O)OCC)c4ccccn4)ccc3n2C)cc1`: the Potency result was “inactive”.

As to `C=C(C)[C@@H]1CC=C(C)CC1`, the Potency entry was “inactive”.

Consider `[O-][n+]1ccccc1SSc1cccc[n+]1[O-]`, for which the activation is 14.1% [at 15.8 µM].

For `Cc1c(-c2ccc(O)cc2)n(Cc2ccc(OCCN3CCCCCC3)cc2)c2ccc(O)cc12`, the Potency result is “inactive”.

Regarding `CC(C)N(c1ccccc1)C(C)C`, the Potency entry was “inactive”.

With `CC(=O)/C(C)=C/C1C(C)=CCCC1(C)C` (stereo not given), the Potency result is “inactive”.

For the molecule `CCC(CC)Nc1ccc(C)c(C)c1`, the Potency entry is “inactive”.

On to `CC(C)(C)c1cc(CO)cc(C(C)(C)C)c1O`, for which the Potency entry is “inactive”.

As to `O=C1c2ccccc2C(=O)N1SC1CCCCC1`, the Potency result was “inactive”.

Regarding `COc1cc2c(cc1OC)[C@@H]1CC(=O)[C@@H](CC(C)C)CN1CC2`, the Potency result is “inactive”.

In the case of `Nc1ccc(O)c([N+](=O)[O-])c1`, the Potency result is “inactive”.

For `O=C(c1ccccc1)c1ccc(O)cc1`, the Potency result is “inactive”.

In the case of `O=C(O)c1ccc(S(=O)(=O)O)cc1C(=O)O`, the Potency entry is “inactive”.

As to `O=Cc1ccccc1Cl`, the Potency result was “inactive”.

With `On1ccccc1=S`, the Potency entry was “inactive”.

As to `COc1ccc2cc1Oc1ccc(cc1)C[C@H]1c3c(cc4c(c3Oc3cc5c(cc3OC)CCN(C)[C@@H]5C2)OCO4)CCN1C`, the Potency entry is “inactive”.

With `Cc1cccc(OCCOc2cccc(C)c2)c1`, the Potency entry is “inactive”.

In the case of `C=CC(=O)OCC(C)OCC(C)OCC(C)OC(=O)C=C` (stereo not given), the Potency entry is “inactive”.
